Results on 14 molecules are retold here after PubChem BioAssay (NCI).

What all share (assay): NCI-60 one-dose screen, 48 h (100 = growth as untreated, 0 = no growth, -100 = all killed)
What all share (conditions): 10 µM unless noted

Assay [1] concerns SR leukemia.
The subject of assay [2] is RPMI-8226 leukemia.
Assay [3] concerns OVCAR-8 ovarian.
Assay [4] concerns OVCAR-5 ovarian.
The subject of assay [5] is OVCAR-4 ovarian.
Assay [6] has as its system IGROV1 ovarian.
In assay [7] the test system is OVCAR-3 ovarian.
Assay [8] concerns HS 578T breast.
In assay [9] the test system is NCI/ADR-RES ovarian.
Assay [10] concerns SK-OV-3 ovarian.

“And” between values parts separate entries of the source, which are not always exact repeats. Equal values may be shown once. About 83,000 compounds went through this panel and 20% of them were active in at least one assay; those are over-represented in the sample as a whole.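 A percent growth of 40 corresponds to 60% growth inhibition; 0 means no net growth; -100 means all cells died. Active threshold: below 10.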 Some compounds were tested as several samples or in several runs, with calls that do not always agree. The source made the active and inactive calls. *1 amine or outer side, *2 acyl side, *3 side chain or, on linkers, in order; H or OH if unused. Where a SMILES comes first, the peptide text is derived from it. Bridges are numbered along the chain shown (N, C = ends). Roman numbers before positions name the chains, in order. [ ]: non-standard residue; d: D form. Actinocin(1to9) = Cc1c2oc3c(C)ccc(C(=O)[*:2])c3nc-2c(C(=O)[*:1])c(N)c1=O; NMeV = CN[CH](C(=O)O)C(C)C; Sar = CNCC(=O)O

As to `Nc1nc(-c2ccccc2)nc(N)c1N=O`, the growth is 27.4% (inactive) in assay [1]; 41% (inactive) in assay [2]; 54.3% (inactive) in assay [3]; 96.9% (inactive) in assay [4]; 83.9% (inactive) in assay [5]; 68.6% (inactive) in assay [6]. Also, the values for the growth in assay [7], in assay [8] and in assay [9] were 27.7% (inactive), 65% (inactive) and 78.5% (inactive), respectively.
Regarding `CC(=O)Nc1ccc(C(=O)CCl)cc1`, the growth in [1] is -17.9% (active); in [2], 25.2% (inactive); in [3], 92.1% (inactive); in assay [4], 94.5% (inactive); in assay [5] it was 60.6% (inactive); in assay [6], 93.2% (inactive). Further, the growth in assay [7] is -21.6% (active); in assay [8], 19% (inactive); in [9], 84.5% (inactive).
In the case of `CN1CCC(CN2c3ccccc3Sc3ccccc32)C1` (configuration not stated), the growth in assay [1] is 79.2% (inactive); in assay [2] it was 78.7% (inactive); in assay [4], 84.1% (inactive); in assay [5] it was 94.4% (inactive); in [10], 109% (inactive); in assay [7], 88.8% (inactive). Further, the growth in assay [8] is 86.1% (inactive).
Consider `C/C=C/c1cc2c(c(=O)o1)C(=O)[C@@H](O)[C@H](C)O2`, for which the growth was 11.9% (inactive) in assay [1]; -45.7% (active) in assay [2]; 87.5% (inactive) in assay [4]; -12.6% (active) in [5]; 109% (inactive) in assay [10]; -46.9% (active) in assay [6]. For the same molecule, the growth in assay [7] was 47.5% (inactive); in assay [8] it was 93.4% (inactive); in assay [9], 86% (inactive).
As for `COc1cc(NCc2ccc3nc(N)nc(N)c3c2C)cc(OC)c1OC` (tested in a mixture with another compound), the growth in assay [1] was 31.7% (inactive); in assay [2], 41.7% (inactive); in assay [4], 36.9% (inactive); in assay [10], 58% (inactive); in [6] it was -10.2% (active); in assay [7], 55.3% (inactive). The growth was 44.1% (inactive) in assay [8] and 32.2% (inactive) in assay [9].
For `Cc1nc(Sc2nc3ccc([N+](=O)[O-])cc3s2)sc1C`, the growth in assay [1] was -13.2% (active); in assay [2], 2.79% (active); in [3] it was 19.5% (inactive); in [5], 36.4% (inactive); in [10] it was 39.4% (inactive); in [6], 32% (inactive). Moreover, the values for the growth in assay [7], in [8] and in assay [9] were -2.8% (active), 50% (inactive) and 16.7% (inactive), respectively.
For the molecule `OC(c1cc(-c2ccc(C(F)(F)F)cc2)nc(C(F)(F)F)c1)C1CCCCN1` (configuration not stated), the growth in assay [1] was -37.6% (active) and -57.5% (active) and -38.9% (active); in assay [2], -35.4% (active) and -61.4% (active) and -21% (active); in [3] it was -57.7% (active) and -54.5% (active) and -34.4% (active); in assay [5] it was -6.94% (active) and -29.6% (active) and 39.1% (inactive); in assay [10], 24.4% (inactive) and 39.9% (inactive) and 86.2% (inactive); in assay [6], -25.6% (active) and -92.4% (active) and 30.5% (inactive). Further, the growth is -70.3% (active) and -68.3% (active) and 8.69% (active) in [7]; -3.8% (active) and -53.8% (active) and 48.9% (inactive) in assay [8]; -31.5% (active) and -50% (active) and 25% (inactive) in assay [9].
Turning to `NC(=S)N/N=C/c1ncccc1O`, the growth in assay [1] is 12.1% (inactive); in assay [2], 11.3% (inactive); in assay [4], -8.61% (active); in [5] it was 35.2% (inactive); in [10] it was 47.3% (inactive); in [6] it was -11.2% (active). The growth in assay [7] is 27.7% (inactive); in assay [9], -27.4% (active).
For `O=C(OC12CC3CC(CC(C3)C1)C2)c1ccc(NCc2cc(O)ccc2O)cc1`, the growth in assay [1] is -19.4% (active); in assay [2], -36% (active); in assay [4] it was -63.4% (active); in [5] it was -85.5% (active); in assay [10] it was 45.7% (inactive); in assay [6], -81.4% (active). Besides, the growth was -90.3% (active) in [7] and -79.1% (active) in [9].
Turning to `COC1CC(C)C(OC)c2cc(O)cc(c2O)NC(=O)/C(C)=C/C=C\C(C)C(OC(N)=O)/C(C)=C\C(C)C1OC` (configuration not stated), the growth is -5.85% (active) in assay [1]; 1.65% (active) in [2]; 27.2% (inactive) in assay [4]; -39.9% (active) in [5]; 16.1% (inactive) in assay [10]; -0.486% (active) in assay [6]. For the same molecule, the growth was 20.2% (inactive) in [7] and -67.2% (active) in [9].
Consider `N#CC1c2ccccc2C=CN1C(=O)CCCl` (configuration not stated), for which the growth in assay [1] was 5.98% (active); in [2], 24.3% (inactive); in assay [4] it was 108% (inactive); in [5], 108% (inactive); in assay [10], 97.2% (inactive); in assay [6], 95.3% (inactive). Also, the growth in [7] was 91.4% (inactive); in assay [8], 104% (inactive); in assay [9] it was 102% (inactive).
Take `CCC(C)C1NC(=O)C(NC(=O)c2c3nc4c(C(=O)NC5C(=O)NC(C(C)CC)C(=O)N6CCCC6C(=O)N(C)CC(=O)N(C)C(C(C)C)C(=O)OC5C)ccc(C)c4oc-3c(C)c(=O)c2N)C(C)OC(=O)C(C(C)C)N(C)C(=O)CN(C)C(=O)C2CCCN2C1=O` (configuration not stated) (I: TIP[Sar][NMeV] / II: TIP[Sar][NMeV]; ester I:1-I:C, II:1-II:C; linker I:N-II:N via Actinocin(1to9); configuration not given here): the growth was 5.31% (active) in assay [1]; -18.8% (active) in assay [2]; -76.6% (active) in [4]; -1.07% (active) in assay [5]; 18.2% (inactive) in assay [10]; -32.4% (active) in assay [6]. Also, the growth in assay [7] was 1.47% (active).
As for `CC1(O)CCCCCC1`, the growth in [1] is 92.5% (inactive); in assay [2], 102% (inactive); in [3], 102% (inactive); in assay [5], 107% (inactive); in assay [10], 93.9% (inactive); in assay [6], 103% (inactive). Moreover, the growth in assay [7] was 103% (inactive); in assay [8], 98.3% (inactive); in assay [9], 102% (inactive).
For the molecule `CCC(C)C(N)C(=O)NC(CC(N)=O)C(=O)NC(CC(C)C)C(=O)NC(CCCCN)C(=O)NC(C)C(=O)NC(CC(C)C)C(=O)NC(C)C(=O)NC(C)C(=O)NC(CC(C)C)C(=O)NC(C)C(=O)NC(CCCCN)C(=O)NC(CCCCN)C(=O)NC(C(=O)NC(CC(C)C)C(N)=O)C(C)CC` (configuration not stated), the growth was 85.8% (inactive) in [1]; 74.7% (inactive) in [2]; 166% (inactive) in assay [4]; 95.2% (inactive) in assay [5]; 110% (inactive) in [10]; 102% (inactive) in assay [6]. In addition, the growth was 117% (inactive) in assay [7] and 102% (inactive) in assay [9].
